Measurements published in publication PMC7862700, “An all-to-all approach to the identification of sequence-specific readers for epigenetic DNA modifications on cytosine”.

What was measured:
Test in all cases: DAPPL (digital affinity profiling via proximity ligation, sequencing); 10 mM Tris-HCl pH 7.5, 50 mM NaCl, 1 mM DTT, 4% glycerol, room temperature, 30 min; GST-TFs on glutathione beads, 16-mer random dsDNA library, 0.1% formaldehyde crosslink after washing; high values mean tight binding
Conditions in all cases: protein: recombinant; tags: N-terminal GST; dsDNA, one strand shown
ERF = target: T1, ERF (Homo sapiens, UniProt P50548 1-548)
T1 sequence: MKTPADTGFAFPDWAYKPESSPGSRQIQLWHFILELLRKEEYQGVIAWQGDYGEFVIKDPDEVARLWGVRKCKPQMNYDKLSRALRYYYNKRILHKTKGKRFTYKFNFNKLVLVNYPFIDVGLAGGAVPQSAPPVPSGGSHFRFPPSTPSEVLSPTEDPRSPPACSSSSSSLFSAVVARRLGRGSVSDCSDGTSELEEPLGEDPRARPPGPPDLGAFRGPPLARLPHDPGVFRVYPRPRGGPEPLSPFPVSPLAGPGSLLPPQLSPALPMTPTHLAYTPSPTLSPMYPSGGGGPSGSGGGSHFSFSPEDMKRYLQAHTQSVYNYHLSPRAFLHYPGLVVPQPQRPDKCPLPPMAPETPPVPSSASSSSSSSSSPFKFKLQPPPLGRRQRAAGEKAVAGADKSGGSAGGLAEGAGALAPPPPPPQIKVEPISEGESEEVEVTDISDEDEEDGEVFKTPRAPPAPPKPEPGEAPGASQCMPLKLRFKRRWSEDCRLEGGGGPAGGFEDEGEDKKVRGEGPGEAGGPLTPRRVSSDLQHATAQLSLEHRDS
Procedure, shortened: (§1)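 After expression in yeast as GST fusions, human transcription factors were bound to glutathione beads, DNA-barcoded and mixed with a tag-only sample. The pools were incubated with 200 nmole of a 16-mer random double-stranded DNA library in Tris/NaCl/DTT/glycerol buffer (30 min, room temperature), washed and crosslinked with 0.1% formaldehyde. Proximity ligation with BsaI/T4 ligase ran for 1 h at 37 °C, before PCR amplification and sequencing on an Illumina NextSeq500. Binding signal is a hexamer's read frequency for a factor divided by its frequency for the tag-only sample.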

ETV3L = target: T2, ETV3L (Homo sapiens, UniProt Q6ZN32 1-361)
T2 sequence: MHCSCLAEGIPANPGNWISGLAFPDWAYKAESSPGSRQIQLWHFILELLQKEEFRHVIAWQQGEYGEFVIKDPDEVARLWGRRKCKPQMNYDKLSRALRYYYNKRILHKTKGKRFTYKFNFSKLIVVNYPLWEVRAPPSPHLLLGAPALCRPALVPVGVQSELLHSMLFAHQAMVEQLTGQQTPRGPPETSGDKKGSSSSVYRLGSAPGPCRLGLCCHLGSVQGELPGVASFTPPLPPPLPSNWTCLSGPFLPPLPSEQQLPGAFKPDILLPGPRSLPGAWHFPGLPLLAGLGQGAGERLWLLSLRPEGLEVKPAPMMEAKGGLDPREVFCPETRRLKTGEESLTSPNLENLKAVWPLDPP
Procedure, shortened: as §1

ETS2 = target: T3, ETS2 (Homo sapiens, UniProt P15036 1-469)
T3 sequence: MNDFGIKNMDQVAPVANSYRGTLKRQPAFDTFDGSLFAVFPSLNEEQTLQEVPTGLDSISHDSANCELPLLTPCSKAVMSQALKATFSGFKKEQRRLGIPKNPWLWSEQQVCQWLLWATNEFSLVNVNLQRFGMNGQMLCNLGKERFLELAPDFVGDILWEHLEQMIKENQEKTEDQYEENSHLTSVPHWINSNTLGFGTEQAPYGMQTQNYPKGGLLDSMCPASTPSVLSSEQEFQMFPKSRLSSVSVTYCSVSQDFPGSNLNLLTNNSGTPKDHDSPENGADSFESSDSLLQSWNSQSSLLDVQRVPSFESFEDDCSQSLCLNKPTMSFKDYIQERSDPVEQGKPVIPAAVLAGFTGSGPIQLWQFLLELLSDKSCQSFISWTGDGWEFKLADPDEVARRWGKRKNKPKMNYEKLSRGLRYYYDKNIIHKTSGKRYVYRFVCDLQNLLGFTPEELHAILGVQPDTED
Procedure, shortened: as §1

SPDEF = target: T4, SPDEF (Homo sapiens, UniProt O95238 1-335)
T4 sequence: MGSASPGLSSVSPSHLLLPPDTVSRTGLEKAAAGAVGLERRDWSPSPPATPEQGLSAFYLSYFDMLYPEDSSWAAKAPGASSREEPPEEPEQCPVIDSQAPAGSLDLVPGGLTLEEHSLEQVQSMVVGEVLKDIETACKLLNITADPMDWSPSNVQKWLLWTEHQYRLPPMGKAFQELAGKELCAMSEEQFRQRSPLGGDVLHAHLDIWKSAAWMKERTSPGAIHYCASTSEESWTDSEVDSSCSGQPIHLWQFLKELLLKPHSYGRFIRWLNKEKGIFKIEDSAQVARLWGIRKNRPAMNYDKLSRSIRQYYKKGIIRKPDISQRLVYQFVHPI
Procedure, shortened: as §1

ETV7 = target: T5, ETV7 (Homo sapiens, UniProt Q9Y603 1-341)
T5 sequence: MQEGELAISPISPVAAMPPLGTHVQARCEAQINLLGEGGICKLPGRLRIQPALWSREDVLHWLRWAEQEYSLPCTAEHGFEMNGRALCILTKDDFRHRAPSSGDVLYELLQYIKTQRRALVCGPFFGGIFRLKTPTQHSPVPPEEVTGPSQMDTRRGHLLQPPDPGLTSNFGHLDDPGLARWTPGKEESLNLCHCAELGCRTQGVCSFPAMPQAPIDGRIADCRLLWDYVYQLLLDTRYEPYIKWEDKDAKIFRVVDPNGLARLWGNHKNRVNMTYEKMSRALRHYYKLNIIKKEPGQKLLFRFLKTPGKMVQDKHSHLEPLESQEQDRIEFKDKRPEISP
Procedure, shortened: as §1

ELF5 = target: T6, ELF5 (Homo sapiens, UniProt Q9UKW6-2 1-255)
T6 sequence: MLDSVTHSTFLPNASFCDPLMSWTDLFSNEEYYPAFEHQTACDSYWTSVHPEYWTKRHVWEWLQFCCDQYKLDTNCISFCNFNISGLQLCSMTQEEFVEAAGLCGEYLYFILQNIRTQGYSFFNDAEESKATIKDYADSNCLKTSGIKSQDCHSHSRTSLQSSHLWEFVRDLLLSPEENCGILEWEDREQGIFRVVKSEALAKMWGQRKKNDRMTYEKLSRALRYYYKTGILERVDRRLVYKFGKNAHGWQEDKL
Procedure, shortened: as §1

ETV3 = target: T7, ETV3 (Homo sapiens, UniProt P41162-2 1-143)
T7 sequence: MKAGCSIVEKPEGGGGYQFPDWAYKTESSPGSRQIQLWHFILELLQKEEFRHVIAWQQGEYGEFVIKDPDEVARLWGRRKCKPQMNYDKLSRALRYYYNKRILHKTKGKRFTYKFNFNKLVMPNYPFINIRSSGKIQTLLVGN
Procedure, shortened: as §1

ETV6 = ETV6 (Homo sapiens, UniProt P41212 1-452)
Chain of ETV6 (P41212 whole entry): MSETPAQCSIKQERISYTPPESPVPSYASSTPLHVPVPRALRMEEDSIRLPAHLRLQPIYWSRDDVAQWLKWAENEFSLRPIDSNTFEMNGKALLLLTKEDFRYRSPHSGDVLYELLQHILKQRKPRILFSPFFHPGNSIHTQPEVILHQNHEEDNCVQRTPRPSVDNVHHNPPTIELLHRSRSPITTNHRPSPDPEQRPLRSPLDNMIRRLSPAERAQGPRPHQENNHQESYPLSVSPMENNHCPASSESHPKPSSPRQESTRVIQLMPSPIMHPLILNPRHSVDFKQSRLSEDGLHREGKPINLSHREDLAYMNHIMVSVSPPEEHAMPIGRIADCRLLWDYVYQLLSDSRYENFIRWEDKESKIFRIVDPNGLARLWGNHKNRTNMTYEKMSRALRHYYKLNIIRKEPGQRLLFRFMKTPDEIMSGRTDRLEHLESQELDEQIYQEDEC
Procedure, shortened: as §1

Sequence | binding signal (ERF) | binding signal (ETV3L) | binding signal (ETS2) | binding signal (SPDEF) | binding signal (ETV7) | binding signal (ELF5) | binding signal (ETV3) | binding signal (ETV6)
TGCCTC | 1.4 fold enrichment (6-mer frequency, TF over GST control) | 1.32 fold enrichment (6-mer frequency, TF over GST control) | 1.22 fold enrichment (6-mer frequency, TF over GST control) | 1.39 fold enrichment (6-mer frequency, TF over GST control) | 1.35 fold enrichment (6-mer frequency, TF over GST control) | 1.4 fold enrichment (6-mer frequency, TF over GST control) | 1.39 fold enrichment (6-mer frequency, TF over GST control) | 1.36 fold enrichment (6-mer frequency, TF over GST control)
CCGCAT | 1.46 fold enrichment (6-mer frequency, TF over GST control) | 1.6 fold enrichment (6-mer frequency, TF over GST control) | 1.56 fold enrichment (6-mer frequency, TF over GST control) | 1.64 fold enrichment (6-mer frequency, TF over GST control) | 1.44 fold enrichment (6-mer frequency, TF over GST control) | 1.75 fold enrichment (6-mer frequency, TF over GST control) | 1.57 fold enrichment (6-mer frequency, TF over GST control) | 1.59 fold enrichment (6-mer frequency, TF over GST control)
GTATCC | 1.77 fold enrichment (6-mer frequency, TF over GST control) | 1.81 fold enrichment (6-mer frequency, TF over GST control) | 1.84 fold enrichment (6-mer frequency, TF over GST control) | 3.14 fold enrichment (6-mer frequency, TF over GST control) | 1.69 fold enrichment (6-mer frequency, TF over GST control) | 2.1 fold enrichment (6-mer frequency, TF over GST control) | 2.03 fold enrichment (6-mer frequency, TF over GST control) | 1.79 fold enrichment (6-mer frequency, TF over GST control)
ACCGAT | 1.05 fold enrichment (6-mer frequency, TF over GST control) | 1.11 fold enrichment (6-mer frequency, TF over GST control) | 1.11 fold enrichment (6-mer frequency, TF over GST control) | 1.05 fold enrichment (6-mer frequency, TF over GST control) | 1.08 fold enrichment (6-mer frequency, TF over GST control) | 1.04 fold enrichment (6-mer frequency, TF over GST control) | 1.13 fold enrichment (6-mer frequency, TF over GST control) | 1.08 fold enrichment (6-mer frequency, TF over GST control)
ATCTTG | 1.29 fold enrichment (6-mer frequency, TF over GST control) | 1.31 fold enrichment (6-mer frequency, TF over GST control) | 1.33 fold enrichment (6-mer frequency, TF over GST control) | 1.27 fold enrichment (6-mer frequency, TF over GST control) | 1.24 fold enrichment (6-mer frequency, TF over GST control) | 1.23 fold enrichment (6-mer frequency, TF over GST control) | 1.37 fold enrichment (6-mer frequency, TF over GST control) | 1.18 fold enrichment (6-mer frequency, TF over GST control)
AAAAAG | 1.22 fold enrichment (6-mer frequency, TF over GST control) | 1.26 fold enrichment (6-mer frequency, TF over GST control) | 1.23 fold enrichment (6-mer frequency, TF over GST control) | 1.18 fold enrichment (6-mer frequency, TF over GST control) | 1.32 fold enrichment (6-mer frequency, TF over GST control) | 1.24 fold enrichment (6-mer frequency, TF over GST control) | 1.23 fold enrichment (6-mer frequency, TF over GST control) | 1.21 fold enrichment (6-mer frequency, TF over GST control)
GCTGAT | 1.07 fold enrichment (6-mer frequency, TF over GST control) | 1.18 fold enrichment (6-mer frequency, TF over GST control) | 1.12 fold enrichment (6-mer frequency, TF over GST control) | 1.07 fold enrichment (6-mer frequency, TF over GST control) | 1.27 fold enrichment (6-mer frequency, TF over GST control) | 1.03 fold enrichment (6-mer frequency, TF over GST control) | 1.2 fold enrichment (6-mer frequency, TF over GST control) | 
AATTAA | 1.31 fold enrichment (6-mer frequency, TF over GST control) | 1.2 fold enrichment (6-mer frequency, TF over GST control) | 1.24 fold enrichment (6-mer frequency, TF over GST control) | 1.17 fold enrichment (6-mer frequency, TF over GST control) | 1.2 fold enrichment (6-mer frequency, TF over GST control) | 1.23 fold enrichment (6-mer frequency, TF over GST control) | 1.25 fold enrichment (6-mer frequency, TF over GST control) | 1.32 fold enrichment (6-mer frequency, TF over GST control)
TGGCCT | 1.38 fold enrichment (6-mer frequency, TF over GST control) | 1.37 fold enrichment (6-mer frequency, TF over GST control) | 1.32 fold enrichment (6-mer frequency, TF over GST control) | 1.42 fold enrichment (6-mer frequency, TF over GST control) | 1.42 fold enrichment (6-mer frequency, TF over GST control) | 1.33 fold enrichment (6-mer frequency, TF over GST control) | 1.35 fold enrichment (6-mer frequency, TF over GST control) | 1.5 fold enrichment (6-mer frequency, TF over GST control)
GGCCTT | 1.12 fold enrichment (6-mer frequency, TF over GST control) | 1.05 fold enrichment (6-mer frequency, TF over GST control) | 1.09 fold enrichment (6-mer frequency, TF over GST control) | 1.06 fold enrichment (6-mer frequency, TF over GST control) | 1.34 fold enrichment (6-mer frequency, TF over GST control) | 1.06 fold enrichment (6-mer frequency, TF over GST control) | 1.11 fold enrichment (6-mer frequency, TF over GST control) | 1.04 fold enrichment (6-mer frequency, TF over GST control)
TCACCA | 1.12 fold enrichment (6-mer frequency, TF over GST control) | 1.16 fold enrichment (6-mer frequency, TF over GST control) | 1.08 fold enrichment (6-mer frequency, TF over GST control) | 1.13 fold enrichment (6-mer frequency, TF over GST control) | 1.04 fold enrichment (6-mer frequency, TF over GST control) | 1.07 fold enrichment (6-mer frequency, TF over GST control) | 1.19 fold enrichment (6-mer frequency, TF over GST control) | 1.08 fold enrichment (6-mer frequency, TF over GST control)
ACATGC | 1.37 fold enrichment (6-mer frequency, TF over GST control) | 1.26 fold enrichment (6-mer frequency, TF over GST control) | 1.25 fold enrichment (6-mer frequency, TF over GST control) | 1.24 fold enrichment (6-mer frequency, TF over GST control) | 1.23 fold enrichment (6-mer frequency, TF over GST control) | 1.23 fold enrichment (6-mer frequency, TF over GST control) | 1.22 fold enrichment (6-mer frequency, TF over GST control) | 1.45 fold enrichment (6-mer frequency, TF over GST control)
TTATGC | 1.16 fold enrichment (6-mer frequency, TF over GST control) | 1.33 fold enrichment (6-mer frequency, TF over GST control) | 1.28 fold enrichment (6-mer frequency, TF over GST control) | 1.37 fold enrichment (6-mer frequency, TF over GST control) | 1.44 fold enrichment (6-mer frequency, TF over GST control) | 1.29 fold enrichment (6-mer frequency, TF over GST control) | 1.34 fold enrichment (6-mer frequency, TF over GST control) | 1.31 fold enrichment (6-mer frequency, TF over GST control)
GCTCAA | 1.08 fold enrichment (6-mer frequency, TF over GST control) | 1.13 fold enrichment (6-mer frequency, TF over GST control) | 1.11 fold enrichment (6-mer frequency, TF over GST control) | 1.04 fold enrichment (6-mer frequency, TF over GST control) | 1.16 fold enrichment (6-mer frequency, TF over GST control) | 1 fold enrichment (6-mer frequency, TF over GST control) | 1.04 fold enrichment (6-mer frequency, TF over GST control) | 1.1 fold enrichment (6-mer frequency, TF over GST control)
GGCTCA | 1.3 fold enrichment (6-mer frequency, TF over GST control) | 1.33 fold enrichment (6-mer frequency, TF over GST control) | 1.19 fold enrichment (6-mer frequency, TF over GST control) | 1.15 fold enrichment (6-mer frequency, TF over GST control) | 1.15 fold enrichment (6-mer frequency, TF over GST control) | 1.14 fold enrichment (6-mer frequency, TF over GST control) | 1.23 fold enrichment (6-mer frequency, TF over GST control) | 1.26 fold enrichment (6-mer frequency, TF over GST control)
